# Data published in article PMC11006913.
# Positions count from the first letter of the chain named.
# What was measured:
# Experiment in all cases: PBM; 200 nM protein, PBS
# Settings in all cases: dsDNA, one strand shown
# HOXA7 = HOXA7 (Homo sapiens, UniProt P31268 116-202)
# ALX3 [1] = molecular target: ALX3 (Homo sapiens, UniProt O95076 139-225, N203Q)
# MSX2 = MSX2 (Homo sapiens, UniProt P35548 130-214)
# ALX3 [2] = molecular target: ALX3 (Homo sapiens, UniProt O95076 139-225)
# PAX4 [3] = molecular target: T1, PAX4 (Homo sapiens, UniProt O43316 9-242, F177Y)
# T1 sequence: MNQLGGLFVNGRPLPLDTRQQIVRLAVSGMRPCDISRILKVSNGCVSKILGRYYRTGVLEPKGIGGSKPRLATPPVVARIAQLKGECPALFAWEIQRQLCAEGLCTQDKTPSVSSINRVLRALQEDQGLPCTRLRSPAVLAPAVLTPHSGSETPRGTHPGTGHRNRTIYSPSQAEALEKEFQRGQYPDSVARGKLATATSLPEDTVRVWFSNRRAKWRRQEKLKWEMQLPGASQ
# ALX3 [4] = molecular target: ALX3 (Homo sapiens, UniProt O95076 139-225, L168V)
# Chain of ALX3 (Homo sapiens, UniProt O95076 139-225, L168V) (O95076 139-225 L168V): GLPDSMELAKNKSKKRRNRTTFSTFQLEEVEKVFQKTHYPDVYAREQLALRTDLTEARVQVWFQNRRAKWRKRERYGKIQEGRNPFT
# VAX1 = VAX1 (Homo sapiens, UniProt Q5SQQ9 86-172, T142I)
# Chain of VAX1 (Q5SQQ9 86-172 T142I): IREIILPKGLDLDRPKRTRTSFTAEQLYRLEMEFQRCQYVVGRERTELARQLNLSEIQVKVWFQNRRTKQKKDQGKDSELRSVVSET
# PAX4 [5] = molecular target: T2, PAX4 (Homo sapiens, UniProt O43316 9-242, R227W)
# T2 sequence: T1 sequence with Y169F, R219W
# HOXA4 = HOXA4 (Homo sapiens, UniProt Q00056 201-287, W262F)
# Chain of HOXA4 (Q00056 201-287 W262F): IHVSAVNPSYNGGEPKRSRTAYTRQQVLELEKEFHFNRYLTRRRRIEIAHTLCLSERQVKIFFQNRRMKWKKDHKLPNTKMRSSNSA
# ALX3 [6] = molecular target: ALX3 (Homo sapiens, UniProt O95076 139-225, N203S)
# Chain of ALX3 (Homo sapiens, UniProt O95076 139-225, N203S) (O95076 139-225 N203S): as the sequence (O95076 139-225 L168V) above, with V30L, N65S counted along it
# PAX4 [7] = molecular target: T3, PAX4 (Homo sapiens, UniProt O43316 9-242, F177V)
# T3 sequence: T1 sequence with Y169V
# VENTX [8] = molecular target: T4, VENTX (Homo sapiens, UniProt O95231 78-163, R121Q)
# T4 sequence: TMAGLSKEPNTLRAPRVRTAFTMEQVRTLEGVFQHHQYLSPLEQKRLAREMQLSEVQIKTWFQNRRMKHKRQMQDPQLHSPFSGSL
# VENTX [9] = molecular target: T5, VENTX (Homo sapiens, UniProt O95231 78-163, Y115F)
# T5 sequence: T4 sequence with Y38F, Q44R
# HOXA2 [10] = molecular target: HOXA2 (Homo sapiens, UniProt O43364 129-215, R185T)
# Chain of HOXA2 (Homo sapiens, UniProt O43364 129-215, R185T) (O43364 129-215 R185T): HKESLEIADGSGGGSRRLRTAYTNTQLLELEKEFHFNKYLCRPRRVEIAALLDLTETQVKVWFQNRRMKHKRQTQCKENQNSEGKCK
# HOXA2 [11] = molecular target: HOXA2 (Homo sapiens, UniProt O43364 129-215, R185K)
# Chain of HOXA2 (Homo sapiens, UniProt O43364 129-215, R185K) (O43364 129-215 R185K): as the sequence (O43364 129-215 R185T) above, with T57K counted along it
# HOXA2 [12] = molecular target: HOXA2 (Homo sapiens, UniProt O43364 129-215, Y150S)
# Chain of HOXA2 (Homo sapiens, UniProt O43364 129-215, Y150S) (O43364 129-215 Y150S): as the sequence (O43364 129-215 R185T) above, with Y22S, T57R counted along it
# HOXA2 [13] = molecular target: HOXA2 (Homo sapiens, UniProt O43364 129-215)
# Chain of HOXA2 (Homo sapiens, UniProt O43364 129-215) (O43364 129-215): as the sequence (O43364 129-215 R185T) above, with T57R counted along it
# PAX4 [14] = molecular target: T6, PAX4 (Homo sapiens, UniProt O43316 9-242, R200K)
# T6 sequence: T1 sequence with Y169F, R192K
# PAX4 [15] = molecular target: T7, PAX4 (Homo sapiens, UniProt O43316 9-242)
# T7 sequence: T1 sequence with Y169F
# PAX4 [16] = molecular target: T8, PAX4 (Homo sapiens, UniProt O43316 9-242, R200Q)
# T8 sequence: T1 sequence with Y169F, R192Q
# Chain of MSX2 (P35548 130-214): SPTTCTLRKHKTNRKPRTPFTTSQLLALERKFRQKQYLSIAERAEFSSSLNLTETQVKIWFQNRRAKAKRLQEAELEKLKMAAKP
# Chain of HOXA7 (P31268 116-202): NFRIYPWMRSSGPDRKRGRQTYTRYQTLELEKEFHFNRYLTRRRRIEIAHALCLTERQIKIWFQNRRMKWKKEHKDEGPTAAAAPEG
# Chain of ALX3 (Homo sapiens, UniProt O95076 139-225, N203Q) (O95076 139-225 N203Q): as the sequence (O95076 139-225 L168V) above, with V30L, N65Q counted along it
# Chain of ALX3 (Homo sapiens, UniProt O95076 139-225) (O95076 139-225): as the sequence (O95076 139-225 L168V) above, with V30L counted along it
sequence,measurement,setting,value
AATTATTA,binding signal,HOXA7,"11.3 upbm affinity estimate (log intensity, higher = more binding, comparable within an allelic series)"
same,binding signal,ALX3 [1],"8.58 upbm affinity estimate (log intensity, higher = more binding, comparable within an allelic series)"
same,binding signal,MSX2,"13.4 upbm affinity estimate (log intensity, higher = more binding, comparable within an allelic series)"
same,binding signal,ALX3 [2],"12.3 upbm affinity estimate (log intensity, higher = more binding, comparable within an allelic series)"
same,binding signal,PAX4 [3],"10.9 upbm affinity estimate (log intensity, higher = more binding, comparable within an allelic series)"
same,binding signal,ALX3 [4],"9.98 upbm affinity estimate (log intensity, higher = more binding, comparable within an allelic series)"
same,binding signal,VAX1,"12.3 upbm affinity estimate (log intensity, higher = more binding, comparable within an allelic series)"
same,binding signal,PAX4 [5],"11 upbm affinity estimate (log intensity, higher = more binding, comparable within an allelic series)"
same,binding signal,HOXA4,"11.5 upbm affinity estimate (log intensity, higher = more binding, comparable within an allelic series)"
same,binding signal,ALX3 [6],"8.68 upbm affinity estimate (log intensity, higher = more binding, comparable within an allelic series)"
ACAATTAT,binding signal,PAX4 [7],"10.6 upbm affinity estimate (log intensity, higher = more binding, comparable within an allelic series)"
same,binding signal,MSX2,"13.8 upbm affinity estimate (log intensity, higher = more binding, comparable within an allelic series)"
same,binding signal,ALX3 [6],"8.71 upbm affinity estimate (log intensity, higher = more binding, comparable within an allelic series)"
CCCCCAGC,binding signal,VENTX [8],"7.89 upbm affinity estimate (log intensity, higher = more binding, comparable within an allelic series)"
same,binding signal,HOXA7,"8.08 upbm affinity estimate (log intensity, higher = more binding, comparable within an allelic series)"
same,binding signal,VENTX [9],"7.96 upbm affinity estimate (log intensity, higher = more binding, comparable within an allelic series)"
same,binding signal,VAX1,"7.15 upbm affinity estimate (log intensity, higher = more binding, comparable within an allelic series)"
AAGCTGGC,binding signal,HOXA7,"8.32 upbm affinity estimate (log intensity, higher = more binding, comparable within an allelic series)"
GCCAGCCC,binding signal,VAX1,"7.2 upbm affinity estimate (log intensity, higher = more binding, comparable within an allelic series)"
CGACGCGA,binding signal,VENTX [8],"7.97 upbm affinity estimate (log intensity, higher = more binding, comparable within an allelic series)"
same,binding signal,VENTX [9],"8.13 upbm affinity estimate (log intensity, higher = more binding, comparable within an allelic series)"
CGCAATTA,binding signal,HOXA7,"11.2 upbm affinity estimate (log intensity, higher = more binding, comparable within an allelic series)"
same,binding signal,VENTX [9],"11.4 upbm affinity estimate (log intensity, higher = more binding, comparable within an allelic series)"
same,binding signal,HOXA2 [10],"12.4 upbm affinity estimate (log intensity, higher = more binding, comparable within an allelic series)"
same,binding signal,HOXA2 [11],"13.1 upbm affinity estimate (log intensity, higher = more binding, comparable within an allelic series)"
same,binding signal,MSX2,"13.7 upbm affinity estimate (log intensity, higher = more binding, comparable within an allelic series)"
same,binding signal,HOXA2 [12],"10.7 upbm affinity estimate (log intensity, higher = more binding, comparable within an allelic series)"
same,binding signal,HOXA2 [13],"12.1 upbm affinity estimate (log intensity, higher = more binding, comparable within an allelic series)"
GCCAGACC,binding signal,PAX4 [14],"9.2 upbm affinity estimate (log intensity, higher = more binding, comparable within an allelic series)"
same,binding signal,PAX4 [15],"9.05 upbm affinity estimate (log intensity, higher = more binding, comparable within an allelic series)"
same,binding signal,HOXA2 [10],"7.3 upbm affinity estimate (log intensity, higher = more binding, comparable within an allelic series)"
same,binding signal,PAX4 [16],"9.35 upbm affinity estimate (log intensity, higher = more binding, comparable within an allelic series)"
same,binding signal,HOXA2 [11],"10.5 upbm affinity estimate (log intensity, higher = more binding, comparable within an allelic series)"
same,binding signal,PAX4 [7],"9.2 upbm affinity estimate (log intensity, higher = more binding, comparable within an allelic series)"
same,binding signal,PAX4 [3],"9.19 upbm affinity estimate (log intensity, higher = more binding, comparable within an allelic series)"
same,binding signal,PAX4 [5],"9.26 upbm affinity estimate (log intensity, higher = more binding, comparable within an allelic series)"
same,binding signal,HOXA2 [12],"10.4 upbm affinity estimate (log intensity, higher = more binding, comparable within an allelic series)"
same,binding signal,HOXA2 [13],"7.38 upbm affinity estimate (log intensity, higher = more binding, comparable within an allelic series)"
CCAGGACC,binding signal,VENTX [8],"8.04 upbm affinity estimate (log intensity, higher = more binding, comparable within an allelic series)"
same,binding signal,VENTX [9],"8.14 upbm affinity estimate (log intensity, higher = more binding, comparable within an allelic series)"
GCAATTAC,binding signal,HOXA7,"11.2 upbm affinity estimate (log intensity, higher = more binding, comparable within an allelic series)"
same,binding signal,MSX2,"13.7 upbm affinity estimate (log intensity, higher = more binding, comparable within an allelic series)"
ATAATTGC,binding signal,HOXA7,"11.5 upbm affinity estimate (log intensity, higher = more binding, comparable within an allelic series)"
same,binding signal,HOXA2 [10],"12.4 upbm affinity estimate (log intensity, higher = more binding, comparable within an allelic series)"
same,binding signal,HOXA2 [11],"13.2 upbm affinity estimate (log intensity, higher = more binding, comparable within an allelic series)"
same,binding signal,MSX2,"14 upbm affinity estimate (log intensity, higher = more binding, comparable within an allelic series)"
same,binding signal,HOXA2 [12],"10.8 upbm affinity estimate (log intensity, higher = more binding, comparable within an allelic series)"
same,binding signal,HOXA2 [13],"12.2 upbm affinity estimate (log intensity, higher = more binding, comparable within an allelic series)"
AATAATTG,binding signal,MSX2,"13.7 upbm affinity estimate (log intensity, higher = more binding, comparable within an allelic series)"
same,binding signal,ALX3 [4],"9.75 upbm affinity estimate (log intensity, higher = more binding, comparable within an allelic series)"
CTGCATTA,binding signal,HOXA7,"9.13 upbm affinity estimate (log intensity, higher = more binding, comparable within an allelic series)"
same,binding signal,HOXA2 [10],"9.52 upbm affinity estimate (log intensity, higher = more binding, comparable within an allelic series)"
same,binding signal,HOXA2 [11],"11.7 upbm affinity estimate (log intensity, higher = more binding, comparable within an allelic series)"
same,binding signal,HOXA2 [12],"10.6 upbm affinity estimate (log intensity, higher = more binding, comparable within an allelic series)"
same,binding signal,HOXA2 [13],"9.83 upbm affinity estimate (log intensity, higher = more binding, comparable within an allelic series)"
GTCCTGCA,binding signal,VENTX [8],"8.28 upbm affinity estimate (log intensity, higher = more binding, comparable within an allelic series)"
same,binding signal,VENTX [9],"8.13 upbm affinity estimate (log intensity, higher = more binding, comparable within an allelic series)"
